Reference: the supplement of paper PMC11732987, “Enantioselective OTUD7B fragment discovery through chemoproteomics screening and high-throughput optimisation” (Communications Chemistry, 2025)

Key:
Test in all cases: log2 ratio of Biotin-Ahx-Ub-VS probe labelling (fragment/DMSO); higher = less target engagement (more negative = stronger competition), active = hit call of the paper (q ≤ 0.05, log2 ratio ≤ -1)
Conditions in all cases: compound concentration: 200 uM; treatment time: 3 h
USP34 = USP34 (UniProt Q70CQ2)
In short: (§1)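 Labelled DUBs from HEK293T lysate were NeutrAvidin-enriched, digested with LysC and trypsin, and run by diaPASEF LC-MS/MS. Before that, each 495 µg sample in Tris/CHAPS/IGEPAL buffer with protease inhibitors was treated in triplicate with fragment at 200 µM or vehicle for 3 h, then with Biotin-Ahx-Ub-VS at 0.5 µM final for 1 h. Values are average log2 ratios of fragment over vehicle by unpaired t-test, based on global-median-normalised Spectronaut label-free quantities from proteins with ≥2 unique peptides.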

USP36 = molecular target: T1, USP36 (UniProt Q9P275)
T1 sequence (whole entry): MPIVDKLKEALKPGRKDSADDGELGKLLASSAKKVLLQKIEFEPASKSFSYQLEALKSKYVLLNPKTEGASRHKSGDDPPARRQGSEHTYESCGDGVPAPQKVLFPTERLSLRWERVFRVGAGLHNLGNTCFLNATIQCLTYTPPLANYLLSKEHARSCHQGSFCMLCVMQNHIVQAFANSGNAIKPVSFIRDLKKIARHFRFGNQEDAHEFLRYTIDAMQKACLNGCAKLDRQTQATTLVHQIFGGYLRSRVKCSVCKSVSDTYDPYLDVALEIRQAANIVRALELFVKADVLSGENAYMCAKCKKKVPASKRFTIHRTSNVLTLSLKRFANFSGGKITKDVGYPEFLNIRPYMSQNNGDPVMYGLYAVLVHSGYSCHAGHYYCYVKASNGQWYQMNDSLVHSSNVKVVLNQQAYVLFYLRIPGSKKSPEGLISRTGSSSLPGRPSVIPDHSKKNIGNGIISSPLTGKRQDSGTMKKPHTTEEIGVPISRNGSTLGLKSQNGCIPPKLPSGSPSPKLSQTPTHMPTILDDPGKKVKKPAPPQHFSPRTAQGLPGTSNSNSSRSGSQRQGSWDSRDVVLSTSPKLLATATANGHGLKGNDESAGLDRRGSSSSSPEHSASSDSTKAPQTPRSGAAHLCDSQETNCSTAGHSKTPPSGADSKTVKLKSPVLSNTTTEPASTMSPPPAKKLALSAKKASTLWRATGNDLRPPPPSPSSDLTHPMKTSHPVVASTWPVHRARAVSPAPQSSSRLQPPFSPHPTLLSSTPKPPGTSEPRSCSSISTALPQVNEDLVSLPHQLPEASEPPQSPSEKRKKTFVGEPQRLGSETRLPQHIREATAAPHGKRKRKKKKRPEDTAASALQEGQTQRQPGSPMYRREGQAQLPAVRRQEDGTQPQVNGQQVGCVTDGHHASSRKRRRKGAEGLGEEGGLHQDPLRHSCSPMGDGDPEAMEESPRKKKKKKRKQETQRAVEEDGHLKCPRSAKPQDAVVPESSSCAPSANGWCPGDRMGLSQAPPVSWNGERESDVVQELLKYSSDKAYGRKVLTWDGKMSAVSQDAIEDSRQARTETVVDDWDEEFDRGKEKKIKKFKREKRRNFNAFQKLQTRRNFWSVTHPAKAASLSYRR
In short: as §1

USP38 = molecular target: T2, USP38 (UniProt Q8NB14)
T2 sequence (whole entry): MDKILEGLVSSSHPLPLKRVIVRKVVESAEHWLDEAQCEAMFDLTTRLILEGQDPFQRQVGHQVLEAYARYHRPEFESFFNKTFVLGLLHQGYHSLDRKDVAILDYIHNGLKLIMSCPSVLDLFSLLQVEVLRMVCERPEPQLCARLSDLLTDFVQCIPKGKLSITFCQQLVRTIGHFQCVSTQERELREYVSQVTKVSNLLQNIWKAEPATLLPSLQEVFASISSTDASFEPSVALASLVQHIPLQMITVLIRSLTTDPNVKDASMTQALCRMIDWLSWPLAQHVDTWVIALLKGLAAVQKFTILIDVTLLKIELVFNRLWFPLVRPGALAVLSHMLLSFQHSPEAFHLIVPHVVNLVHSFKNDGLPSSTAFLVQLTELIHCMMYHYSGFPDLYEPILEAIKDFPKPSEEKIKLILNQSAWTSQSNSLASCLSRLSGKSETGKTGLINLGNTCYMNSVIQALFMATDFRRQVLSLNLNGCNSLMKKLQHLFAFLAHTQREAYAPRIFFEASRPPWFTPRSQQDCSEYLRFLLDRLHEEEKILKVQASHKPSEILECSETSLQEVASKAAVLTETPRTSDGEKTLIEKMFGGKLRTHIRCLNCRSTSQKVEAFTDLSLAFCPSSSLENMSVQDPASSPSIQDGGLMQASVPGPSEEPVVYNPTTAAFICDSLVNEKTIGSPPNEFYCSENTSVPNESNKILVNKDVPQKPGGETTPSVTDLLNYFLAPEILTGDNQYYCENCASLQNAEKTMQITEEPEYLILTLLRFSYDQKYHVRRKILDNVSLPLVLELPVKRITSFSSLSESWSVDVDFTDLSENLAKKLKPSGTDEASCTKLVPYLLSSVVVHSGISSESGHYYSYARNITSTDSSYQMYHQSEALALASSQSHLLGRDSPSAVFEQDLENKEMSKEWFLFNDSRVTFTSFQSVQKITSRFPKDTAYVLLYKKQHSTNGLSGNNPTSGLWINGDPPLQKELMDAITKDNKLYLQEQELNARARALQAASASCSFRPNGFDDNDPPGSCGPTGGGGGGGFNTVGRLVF
In short: as §1

USP39 = molecular target: T3, USP39 (UniProt Q53GS9)
T3 sequence (whole entry): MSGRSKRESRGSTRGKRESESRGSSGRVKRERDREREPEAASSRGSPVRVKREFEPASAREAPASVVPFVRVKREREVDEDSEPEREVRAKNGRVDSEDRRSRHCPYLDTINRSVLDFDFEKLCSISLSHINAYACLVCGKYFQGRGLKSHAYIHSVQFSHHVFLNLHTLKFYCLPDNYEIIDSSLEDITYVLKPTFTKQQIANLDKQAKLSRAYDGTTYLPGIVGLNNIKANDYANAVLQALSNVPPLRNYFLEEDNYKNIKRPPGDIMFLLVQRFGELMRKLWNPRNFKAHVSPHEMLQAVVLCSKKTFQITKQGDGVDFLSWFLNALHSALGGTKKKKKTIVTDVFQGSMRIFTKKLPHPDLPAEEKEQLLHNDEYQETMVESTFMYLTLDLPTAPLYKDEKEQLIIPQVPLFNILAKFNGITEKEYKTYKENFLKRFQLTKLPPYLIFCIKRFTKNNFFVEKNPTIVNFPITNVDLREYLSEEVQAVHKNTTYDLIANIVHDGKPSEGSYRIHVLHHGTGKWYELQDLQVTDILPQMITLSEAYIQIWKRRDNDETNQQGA
In short: as §1

USP4 = molecular target: T4, USP4 (UniProt Q13107)
T4 sequence (whole entry): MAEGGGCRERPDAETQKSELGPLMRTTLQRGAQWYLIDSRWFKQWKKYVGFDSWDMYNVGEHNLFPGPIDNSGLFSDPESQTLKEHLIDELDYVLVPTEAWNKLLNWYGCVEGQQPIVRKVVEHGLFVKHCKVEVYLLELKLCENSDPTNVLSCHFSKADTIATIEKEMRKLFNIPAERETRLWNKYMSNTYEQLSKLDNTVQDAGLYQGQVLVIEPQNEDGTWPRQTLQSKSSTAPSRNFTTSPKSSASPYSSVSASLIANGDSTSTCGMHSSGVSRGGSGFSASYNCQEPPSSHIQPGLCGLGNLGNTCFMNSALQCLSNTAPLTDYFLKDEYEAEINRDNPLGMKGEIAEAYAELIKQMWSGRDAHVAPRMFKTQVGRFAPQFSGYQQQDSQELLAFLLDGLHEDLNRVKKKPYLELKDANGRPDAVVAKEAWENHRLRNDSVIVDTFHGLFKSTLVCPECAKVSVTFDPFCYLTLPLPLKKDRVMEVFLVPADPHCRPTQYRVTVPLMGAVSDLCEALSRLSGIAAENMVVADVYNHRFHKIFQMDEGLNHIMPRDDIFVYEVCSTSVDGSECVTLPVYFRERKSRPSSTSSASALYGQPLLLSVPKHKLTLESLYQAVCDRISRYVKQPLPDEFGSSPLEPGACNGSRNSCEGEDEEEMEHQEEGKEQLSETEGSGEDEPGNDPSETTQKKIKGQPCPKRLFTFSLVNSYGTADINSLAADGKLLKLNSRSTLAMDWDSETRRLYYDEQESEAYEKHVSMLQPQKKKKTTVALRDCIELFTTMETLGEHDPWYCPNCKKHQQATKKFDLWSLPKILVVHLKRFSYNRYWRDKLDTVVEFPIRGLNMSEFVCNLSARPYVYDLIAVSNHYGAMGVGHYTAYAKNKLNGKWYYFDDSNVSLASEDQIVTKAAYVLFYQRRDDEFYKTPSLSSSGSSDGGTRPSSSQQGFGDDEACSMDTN
In short: as §1

Measured: log2 ratio of Biotin-Ahx-Ub-VS probe labelling

Sequence of USP34 (Q70CQ2 whole entry, the tested form may be a part): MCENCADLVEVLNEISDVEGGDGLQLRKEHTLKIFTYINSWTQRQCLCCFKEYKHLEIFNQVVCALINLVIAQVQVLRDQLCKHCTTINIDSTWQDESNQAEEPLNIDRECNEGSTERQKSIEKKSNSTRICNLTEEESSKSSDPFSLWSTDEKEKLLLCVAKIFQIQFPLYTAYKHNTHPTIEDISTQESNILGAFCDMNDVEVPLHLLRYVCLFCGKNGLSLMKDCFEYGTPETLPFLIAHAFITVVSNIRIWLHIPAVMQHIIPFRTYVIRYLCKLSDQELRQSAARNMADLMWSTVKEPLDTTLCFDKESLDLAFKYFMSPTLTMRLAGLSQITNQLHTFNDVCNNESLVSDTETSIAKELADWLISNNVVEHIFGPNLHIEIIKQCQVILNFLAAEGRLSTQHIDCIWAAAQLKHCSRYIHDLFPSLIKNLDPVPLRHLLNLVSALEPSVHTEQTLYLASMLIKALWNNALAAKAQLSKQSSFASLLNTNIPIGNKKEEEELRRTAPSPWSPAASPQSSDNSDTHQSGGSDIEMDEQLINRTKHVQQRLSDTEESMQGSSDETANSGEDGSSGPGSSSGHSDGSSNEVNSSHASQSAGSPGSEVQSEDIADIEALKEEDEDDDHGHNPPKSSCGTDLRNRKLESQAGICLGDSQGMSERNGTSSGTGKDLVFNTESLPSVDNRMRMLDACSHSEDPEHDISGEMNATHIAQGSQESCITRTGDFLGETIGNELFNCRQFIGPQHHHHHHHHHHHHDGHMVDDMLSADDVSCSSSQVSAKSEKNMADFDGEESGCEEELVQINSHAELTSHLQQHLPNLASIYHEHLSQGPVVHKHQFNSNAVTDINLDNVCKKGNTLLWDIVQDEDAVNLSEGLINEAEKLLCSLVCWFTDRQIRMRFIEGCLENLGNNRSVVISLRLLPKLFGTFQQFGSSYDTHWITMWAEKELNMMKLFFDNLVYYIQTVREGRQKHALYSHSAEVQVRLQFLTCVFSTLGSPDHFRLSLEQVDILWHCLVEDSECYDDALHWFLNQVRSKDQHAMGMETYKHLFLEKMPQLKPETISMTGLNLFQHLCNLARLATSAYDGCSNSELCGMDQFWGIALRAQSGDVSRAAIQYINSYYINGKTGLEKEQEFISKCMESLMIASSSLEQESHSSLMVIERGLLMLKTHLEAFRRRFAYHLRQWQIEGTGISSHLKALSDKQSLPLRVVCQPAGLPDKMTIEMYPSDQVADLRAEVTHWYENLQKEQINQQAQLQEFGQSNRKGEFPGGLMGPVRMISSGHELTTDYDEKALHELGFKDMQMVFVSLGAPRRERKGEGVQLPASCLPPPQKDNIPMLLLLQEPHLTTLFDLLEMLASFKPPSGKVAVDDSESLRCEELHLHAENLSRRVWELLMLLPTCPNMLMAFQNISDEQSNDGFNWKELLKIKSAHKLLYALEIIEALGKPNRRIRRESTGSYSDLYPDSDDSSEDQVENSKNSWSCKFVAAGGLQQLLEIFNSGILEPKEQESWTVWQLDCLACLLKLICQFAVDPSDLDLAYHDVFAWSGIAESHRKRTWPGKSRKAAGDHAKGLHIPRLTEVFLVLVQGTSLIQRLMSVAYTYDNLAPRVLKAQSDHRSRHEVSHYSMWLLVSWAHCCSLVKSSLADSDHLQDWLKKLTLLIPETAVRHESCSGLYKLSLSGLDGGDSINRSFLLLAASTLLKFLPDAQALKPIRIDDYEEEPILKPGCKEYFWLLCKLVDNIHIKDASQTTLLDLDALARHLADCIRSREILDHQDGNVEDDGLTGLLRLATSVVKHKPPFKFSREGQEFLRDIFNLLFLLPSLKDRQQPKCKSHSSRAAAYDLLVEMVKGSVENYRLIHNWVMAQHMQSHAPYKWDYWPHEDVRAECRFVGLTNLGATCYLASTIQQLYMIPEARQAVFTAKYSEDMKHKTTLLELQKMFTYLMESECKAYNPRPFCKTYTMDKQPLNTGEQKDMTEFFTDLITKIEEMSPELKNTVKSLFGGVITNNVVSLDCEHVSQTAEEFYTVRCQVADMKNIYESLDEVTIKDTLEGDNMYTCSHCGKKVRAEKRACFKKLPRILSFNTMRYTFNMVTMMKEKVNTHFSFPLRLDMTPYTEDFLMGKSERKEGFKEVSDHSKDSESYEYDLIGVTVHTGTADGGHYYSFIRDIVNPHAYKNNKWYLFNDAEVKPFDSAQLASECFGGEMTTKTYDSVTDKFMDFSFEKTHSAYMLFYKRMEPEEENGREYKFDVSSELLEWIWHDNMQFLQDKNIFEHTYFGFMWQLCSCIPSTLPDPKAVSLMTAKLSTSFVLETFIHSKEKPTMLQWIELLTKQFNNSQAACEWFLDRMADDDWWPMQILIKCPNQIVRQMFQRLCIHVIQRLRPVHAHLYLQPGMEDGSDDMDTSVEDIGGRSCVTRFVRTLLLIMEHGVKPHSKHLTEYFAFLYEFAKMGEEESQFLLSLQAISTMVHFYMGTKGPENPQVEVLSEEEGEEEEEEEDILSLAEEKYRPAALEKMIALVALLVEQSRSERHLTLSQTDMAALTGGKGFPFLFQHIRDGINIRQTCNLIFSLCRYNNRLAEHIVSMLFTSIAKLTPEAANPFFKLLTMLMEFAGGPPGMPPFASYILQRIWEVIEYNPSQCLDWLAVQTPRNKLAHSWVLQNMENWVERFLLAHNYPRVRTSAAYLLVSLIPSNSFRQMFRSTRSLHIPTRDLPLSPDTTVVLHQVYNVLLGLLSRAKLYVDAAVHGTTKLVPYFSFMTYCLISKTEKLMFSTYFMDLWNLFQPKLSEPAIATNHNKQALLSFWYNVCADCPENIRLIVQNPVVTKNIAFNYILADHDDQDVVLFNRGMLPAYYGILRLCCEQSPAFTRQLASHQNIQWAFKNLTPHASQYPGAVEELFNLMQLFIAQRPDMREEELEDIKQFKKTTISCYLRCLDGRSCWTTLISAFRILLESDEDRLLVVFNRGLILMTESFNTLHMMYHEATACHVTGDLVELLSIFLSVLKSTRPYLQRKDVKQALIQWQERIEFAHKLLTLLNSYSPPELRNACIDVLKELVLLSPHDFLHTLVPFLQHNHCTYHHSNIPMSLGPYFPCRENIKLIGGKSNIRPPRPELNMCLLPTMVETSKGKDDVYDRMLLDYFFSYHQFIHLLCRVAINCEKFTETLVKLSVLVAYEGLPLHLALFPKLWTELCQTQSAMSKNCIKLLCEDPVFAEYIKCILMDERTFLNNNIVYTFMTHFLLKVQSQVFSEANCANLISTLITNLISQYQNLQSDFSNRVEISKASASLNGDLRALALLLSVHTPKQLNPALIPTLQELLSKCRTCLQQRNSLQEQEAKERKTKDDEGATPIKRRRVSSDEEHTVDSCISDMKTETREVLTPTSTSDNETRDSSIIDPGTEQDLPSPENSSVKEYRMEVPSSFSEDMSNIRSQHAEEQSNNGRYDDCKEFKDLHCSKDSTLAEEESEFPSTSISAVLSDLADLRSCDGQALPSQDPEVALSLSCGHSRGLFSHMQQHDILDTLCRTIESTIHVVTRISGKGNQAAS

CS(=O)(=O)c1ccc(CNC(=O)CCl)cc1
inactive: USP34 -0.0991 | USP36 -0.225 | USP38 -0.0436 | USP39 0.204 | USP4 -0.0105
